Data taken from PubChem BioAssay (EPA / NIEHS).
Inconclusive results are not listed. The source made the active and inactive calls. Rule for the calls, unless noted: active = hit-call score of the fitted dose curve at least 0.9, where 1 is the maximum; inconclusive = response in the unintended direction; inactive = score below 0.9.

Experiments:
[1] = ATG_TAL_CIS: Attagene CIS-FACTORIAL HepG2 Assay for human TAL Basal Promoter (AID 2282966; active = hit-call score of the fitted dose curve at least 0.9, where 1 is the maximum; inactive = score below 0.9;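 note: background control endpoint measuring basal TAL promoter reporter mRNA not a specific factor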); settings: HepG2 Attagene cis-factorial TAL promoter reporter; actives raise or lower the signal
Method in brief: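 Steps: transfect HepG2 with multiple reporter transcription units; dose 24 h; isolate RNA, reverse-transcribe, PCR-amplify, label with 6-FAM, digest with HpaI; resolve by capillary electrophoresis. Bidirectional fitting against DMSO baseline.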

[2] = ATG_TGFb_CIS: Attagene CIS-FACTORIAL HepG2 Assay for human Transforming Growth Factor (TGF) (AID 2282967; active = hit-call score of the fitted dose curve at least 0.9, where 1 is the maximum; inactive = score below 0.9); settings: HepG2 Attagene CIS TGFb reporter, mRNA transcription; actives raise or lower the signal
Method in brief: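 Bidirectional fitting relative to DMSO gave the endpoint. Underlying data: reporter mRNA from HepG2 cells carrying transiently transfected cis-regulated reporter constructs, harvested 24 h after dosing and analyzed by RT-PCR and capillary electrophoresis.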

[3] = ATG_VDRE_CIS: Attagene CIS-FACTORIAL HepG2 Assay for human Vitamin D Receptor Element (VDRE) (AID 2282968; active = hit-call score of the fitted dose curve at least 0.9, where 1 is the maximum; inactive = score below 0.9); settings: HepG2 VDRE cis-reporter transcription, actives raise or lower the signal
Method in brief: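 Reporter mRNA induction, quantified by capillary electrophoresis of fluorescently labelled RT-PCR products, was read 24 h after dosing HepG2 cells carrying transiently transfected cis-regulated reporter units; gain or loss relative to DMSO.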

[4] = target: Nuclear receptor subfamily 1 group I member 3 (Homo sapiens) (UniProt Q14994); assay: ATG_CAR_TRANS: Attagene TRANS-FACTORIAL HepG2 Assay for human Constitutive Androstane Receptor (CAR) (AID 2282969); settings: HepG2 Attagene TRANS-FACTORIAL CAR reporter;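 note: activators raise reporter mRNA above DMSO so AC50 marks induction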
Method in brief: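 Readout is reporter mRNA induction, quantified by fluorescent primer extension and capillary electrophoresis after RT-PCR. Cells were HepG2 transiently carrying chimeric NR-Gal4 constructs with GAL4-UAS reporters, treated for 24 h; activity scored upward from DMSO.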

[5] = target: X-box-binding protein 1 (Homo sapiens) (UniProt P17861); assay: ATG_Xbp1_CIS: Attagene CIS-FACTORIAL HepG2 Assay for human X-box Binding Protein 1 (XBP1) (AID 2282972; active = hit-call score of the fitted dose curve at least 0.9, where 1 is the maximum; inactive = score below 0.9); settings: HepG2 XBP1 cis-element reporter, Attagene multiplex; actives raise or lower the signal
Method in brief: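 HepG2, transient MRTU transfection (cis-promoter driven), 24 h compound exposure. Total RNA → oligo(dT) RT → PCR → 6-FAM labeling → HpaI cut → CE. Bidirectional fit vs DMSO.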

[6] = target: Oxysterols receptor LXR-beta (Homo sapiens) (UniProt P55055); assay: ATG_LXRb_TRANS: Attagene TRANS-FACTORIAL HepG2 Assay for human Liver X Receptor beta (LXRb) (AID 2282981); settings: HepG2 Attagene TRANS GAL4-LXRb reporter, mRNA
Method in brief: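 Transient transfection HepG2 (multiplexed RTUs, GAL4-UAS); NR-Gal4 chimera; 24 h exposure; RNA → RT-PCR → 6-FAM primer extension → HpaI → CE; increase vs DMSO.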

[7] = target: Hepatocyte nuclear factor 4-alpha (Homo sapiens) (UniProt P41235); assay: ATG_HNF4a_TRANS: Attagene TRANS-FACTORIAL HepG2 Assay for human Hepatocyte Nuclear Factor 4 alpha (HNF4a) (AID 2282982); settings: HepG2 HNF4a transactivation reporter, mRNA readout
Method in brief: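 Readout is fluorescent reporter-transcript fragments resolved by capillary electrophoresis after RT-PCR from HepG2 cells dosed for 24 h. Cells carried transfected GAL4-UAS reporter constructs measuring exogenous NR-GAL4 chimera activity; DMSO served as baseline.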

[8] = ATG_M_06_TRANS: Attagene TRANS-FACTORIAL HepG2 Assay for M06 Transcription Factor (Internal Marker) (AID 2282983); settings: HepG2 Attagene TRANS M06 internal marker reporter;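 note: reporter transcript level by RT-PCR then capillary electrophoresis fluorescence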
Method in brief: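 Internal-marker background readout from a multiplexed TRANS reporter system in HepG2; 24 h dosing; mRNA induction quantified by RT-PCR plus capillary electrophoresis fluorescence; DMSO as negative control and baseline.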

[9] = ATG_M_32_TRANS: Attagene TRANS-FACTORIAL HepG2 Assay for M32 Transcription Factor (Internal Marker) (AID 2282984); settings: HepG2 Attagene TRANS M32 internal marker reporter;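 note: transcript level of a background control reporter unit measured by RT-PCR and capillary electrophoresis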
Method in brief: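 Measures reporter mRNA induction in human HepG2 liver cells after 24 h chemical treatment. Transcripts from transiently transfected GAL4-UAS reporter units are amplified, fluorescently labelled and sized by capillary electrophoresis; gain of signal relative to DMSO.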

[10] = target: Transcriptional activator Myb (Homo sapiens) (UniProt P10242); assay: ATG_Myb_CIS: Attagene CIS-FACTORIAL HepG2 Assay for human Myeloblastosis (Myb) Proto-Oncogene Transcription Factor (AID 2282986; active = hit-call score of the fitted dose curve at least 0.9, where 1 is the maximum; inactive = score below 0.9); settings: HepG2 Attagene CIS-FACTORIAL Myb reporter transcription; actives raise or lower the signal
Method in brief: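 Using HepG2 liver cells bearing transiently transfected cis-promoter reporter constructs, the assay measures induction or loss of reporter mRNA after 24 hours of dosing. Detection used fluorescently labeled RT-PCR products separated by capillary electrophoresis.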

[11] = target: Nuclear respiratory factor 1 (Homo sapiens) (UniProt Q16656); assay: ATG_NRF1_CIS: Attagene CIS-FACTORIAL HepG2 Assay for human Nuclear Respiratory Factor 1 (NRF1) Orphan Gene (AID 2282987; active = hit-call score of the fitted dose curve at least 0.9, where 1 is the maximum; inactive = score below 0.9); settings: HepG2 NRF1 cis-element reporter, Attagene multiplex; actives raise or lower the signal
Method in brief: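 Reporter mRNA induction or loss in HepG2 cells after 24 h dosing; cis-regulated reporter constructs report endogenous transcription-factor activity. Quantified by RT-PCR/capillary electrophoresis fluorescence, DMSO-referenced.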

[12] = target: Estrogen receptor (Homo sapiens) (UniProt P03372); assay: ATG_ERa_TRANS: Attagene TRANS-FACTORIAL HepG2 Assay for human Estrogen Receptor alpha (ERa) (AID 2282970); settings: HepG2 Attagene TRANS ERa GAL4 reporter, mRNA
Method in brief: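 Multiplexed cell-based reporter format in HepG2: chimeric ERa-Gal4 protein drives GAL4-UAS reporter transcription. Fluorescent reporter mRNA quantified by capillary electrophoresis 24 hours after dosing; endpoint fitted as signal gain against DMSO.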

[13] = target: Glucocorticoid receptor (Homo sapiens) (UniProt P04150); assay: ATG_GR_TRANS: Attagene TRANS-FACTORIAL HepG2 Assay for human Glucocorticoid Receptor (GR) (AID 2282978); settings: HepG2 Attagene TRANS GR reporter, mRNA transcription;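 note: activators score as hits since higher reporter transcript over DMSO is fitted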
Method in brief: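 Transiently transfected HepG2 cells express chimeric NR-GAL4 proteins acting on GAL4-UAS reporter units. Compounds are applied for 24 h. mRNA induction over DMSO is measured by capillary electrophoresis.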

[14] = ATG_M_19_TRANS: Attagene TRANS-FACTORIAL HepG2 Assay for M19 Transcription Factor (Internal Marker) (AID 2282974); settings: HepG2 Attagene TRANS-FACTORIAL M19 internal marker reporter
Method in brief: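 Multiplexed TRANS format: HepG2 liver cells bearing transient GAL4-UAS reporter units, chemical treatment 24 h, reporter transcripts quantified by RT-PCR plus capillary electrophoresis. DMSO defines baseline.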

[15] = target: Oxysterols receptor LXR-alpha (Homo sapiens) (UniProt Q13133); assay: ATG_LXRa_TRANS: Attagene TRANS-FACTORIAL HepG2 Assay for human Liver X Receptor alpha (LXRa) (AID 2282980); settings: HepG2 Attagene TRANS reporter, LXRa transactivation
Method in brief: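 In this multiplexed TRANS system, compounds act on HepG2 cells carrying GAL4-UAS reporter units and a receptor-GAL4 fusion for 24 h. Induced reporter RNA is amplified, fluorescently labelled and sized by capillary electrophoresis, with DMSO as baseline.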

[16] = target: Nuclear receptor subfamily 4 group A member 2 (Homo sapiens) (UniProt P43354); assay: ATG_NURR1_TRANS: Attagene TRANS-FACTORIAL HepG2 Assay for human Nuclear Receptor Related Protein 1 (NURR1) (AID 2282985); settings: HepG2 Attagene TRANS reporter, mRNA readout
Method in brief: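 Transient transfection of HepG2, human liver cells, with multiple GAL4-UAS reporter transcription units. Cells dosed 24 h, RNA isolated, reverse-transcribed, PCR-amplified, FAM-labelled, HpaI-digested, sized by capillary electrophoresis. DMSO served as negative control.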

[17] = target: Steroid hormone receptor ERR1 (Homo sapiens) (UniProt P11474); assay: ATG_ERRa_TRANS: Attagene TRANS-FACTORIAL HepG2 Assay for human Estrogen-Related Receptor alpha (ERRa) (AID 2282971); settings: HepG2 Attagene TRANS reporter, ERRa transactivation
Method in brief: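 Signal gain relative to DMSO for an ERRa-Gal4 chimeric receptor, read as reporter mRNA by RT-PCR/capillary electrophoresis. Human HepG2 liver cells, transient multiplex reporter transfection, 24 h chemical exposure.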

[18] = ATG_GAL4_TRANS: Attagene TRANS-FACTORIAL HepG2 Assay for GAL4 (Internal Marker) (AID 2282976); settings: HepG2 Attagene TRANS GAL4 internal marker reporter
Method in brief: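 Liver HepG2 line bearing multiplexed GAL4-UAS reporter constructs; 24 h chemical treatment. Transcripts were quantified as fluorescent fragments on capillary electrophoresis after RT-PCR and HpaI cut, with activity fitted upward from DMSO.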

[19] = target: Estrogen-related receptor gamma (Homo sapiens) (UniProt P62508); assay: ATG_ERRg_TRANS: Attagene TRANS-FACTORIAL HepG2 Assay for human Estrogen-Related Receptor gamma (ERRg) (AID 2282977); settings: HepG2 Attagene TRANS reporter, ERRg transactivation;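 note: hits increase reporter signal over DMSO so potencies reflect activators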
Method in brief: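 HepG2 cells transiently transfected with multiplexed GAL4-UAS reporter units driven by chimeric NR-Gal4 proteins; 24 h exposure. Reporter mRNA quantified by RT-PCR, fluorescent labelling, HpaI digestion and capillary electrophoresis; gain of signal vs DMSO.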

[20] = target: Bile acid receptor (Homo sapiens) (UniProt Q96RI1); assay: ATG_FXR_TRANS: Attagene TRANS-FACTORIAL HepG2 Assay for Farnesoid X Receptor (FXR) (AID 2282979); settings: HepG2 Attagene TRANS FXR-GAL4 reporter transcription;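 note: hits raise reporter mRNA above DMSO so AC50 marks FXR activation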
Method in brief: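 After 24 h chemical treatment of transfected HepG2 cells, GAL4-UAS reporter transcripts driven by an exogenous FXR-GAL4 fusion were measured by RT-PCR and capillary electrophoresis. Increases over DMSO were fitted.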

Measured: AC50

X-box-binding protein 1 (Homo sapiens), sequence (P17861 whole entry, looked up): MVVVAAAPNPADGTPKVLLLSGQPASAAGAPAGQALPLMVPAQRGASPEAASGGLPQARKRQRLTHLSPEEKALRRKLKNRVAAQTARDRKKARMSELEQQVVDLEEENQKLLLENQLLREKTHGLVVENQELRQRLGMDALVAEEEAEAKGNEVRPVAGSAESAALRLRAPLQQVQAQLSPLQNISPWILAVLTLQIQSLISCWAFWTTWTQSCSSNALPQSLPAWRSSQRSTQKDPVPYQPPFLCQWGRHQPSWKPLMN
Estrogen-related receptor gamma (Homo sapiens), sequence (P62508 whole entry, looked up, the tested form may be a part): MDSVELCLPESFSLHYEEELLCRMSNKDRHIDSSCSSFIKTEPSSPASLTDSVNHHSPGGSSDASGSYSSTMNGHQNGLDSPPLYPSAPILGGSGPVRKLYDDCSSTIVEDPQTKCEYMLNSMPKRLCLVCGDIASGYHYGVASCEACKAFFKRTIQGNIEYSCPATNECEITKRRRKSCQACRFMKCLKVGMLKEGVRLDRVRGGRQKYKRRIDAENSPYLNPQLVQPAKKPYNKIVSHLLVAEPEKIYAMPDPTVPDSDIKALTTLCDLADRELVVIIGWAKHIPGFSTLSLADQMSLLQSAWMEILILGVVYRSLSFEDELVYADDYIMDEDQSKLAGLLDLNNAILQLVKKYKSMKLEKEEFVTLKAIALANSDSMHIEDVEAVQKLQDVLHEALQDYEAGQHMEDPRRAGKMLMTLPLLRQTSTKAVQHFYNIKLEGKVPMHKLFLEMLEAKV
Nuclear respiratory factor 1 (Homo sapiens), sequence (Q16656 whole entry, looked up): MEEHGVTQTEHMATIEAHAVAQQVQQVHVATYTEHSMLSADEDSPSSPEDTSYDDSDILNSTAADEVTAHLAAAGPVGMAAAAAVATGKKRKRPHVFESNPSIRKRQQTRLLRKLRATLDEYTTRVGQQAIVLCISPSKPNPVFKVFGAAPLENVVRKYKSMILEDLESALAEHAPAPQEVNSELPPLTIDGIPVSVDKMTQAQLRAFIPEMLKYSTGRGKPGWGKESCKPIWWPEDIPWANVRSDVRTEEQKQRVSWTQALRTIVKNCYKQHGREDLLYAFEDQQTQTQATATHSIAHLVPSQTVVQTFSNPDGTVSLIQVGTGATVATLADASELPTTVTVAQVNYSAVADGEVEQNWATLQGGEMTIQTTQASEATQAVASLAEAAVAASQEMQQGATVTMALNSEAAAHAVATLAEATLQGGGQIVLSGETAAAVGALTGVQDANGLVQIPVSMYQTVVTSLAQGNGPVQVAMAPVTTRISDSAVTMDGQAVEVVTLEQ
Bile acid receptor (Homo sapiens), sequence (Q96RI1 whole entry, looked up, the tested form may be a part): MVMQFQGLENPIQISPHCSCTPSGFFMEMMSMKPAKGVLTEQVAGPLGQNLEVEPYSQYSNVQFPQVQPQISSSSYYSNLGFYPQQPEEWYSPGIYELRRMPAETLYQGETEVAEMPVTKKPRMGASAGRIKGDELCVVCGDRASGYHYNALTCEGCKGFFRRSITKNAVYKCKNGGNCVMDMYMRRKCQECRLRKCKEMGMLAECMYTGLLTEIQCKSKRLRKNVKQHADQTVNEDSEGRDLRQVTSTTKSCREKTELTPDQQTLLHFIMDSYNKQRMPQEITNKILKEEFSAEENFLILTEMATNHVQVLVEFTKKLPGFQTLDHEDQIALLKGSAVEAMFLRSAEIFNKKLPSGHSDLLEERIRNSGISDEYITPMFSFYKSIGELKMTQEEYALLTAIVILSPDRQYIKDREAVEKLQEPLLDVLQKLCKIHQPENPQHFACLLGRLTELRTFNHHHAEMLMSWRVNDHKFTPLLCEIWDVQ
Steroid hormone receptor ERR1 (Homo sapiens), sequence (P11474 whole entry, looked up, the tested form may be a part): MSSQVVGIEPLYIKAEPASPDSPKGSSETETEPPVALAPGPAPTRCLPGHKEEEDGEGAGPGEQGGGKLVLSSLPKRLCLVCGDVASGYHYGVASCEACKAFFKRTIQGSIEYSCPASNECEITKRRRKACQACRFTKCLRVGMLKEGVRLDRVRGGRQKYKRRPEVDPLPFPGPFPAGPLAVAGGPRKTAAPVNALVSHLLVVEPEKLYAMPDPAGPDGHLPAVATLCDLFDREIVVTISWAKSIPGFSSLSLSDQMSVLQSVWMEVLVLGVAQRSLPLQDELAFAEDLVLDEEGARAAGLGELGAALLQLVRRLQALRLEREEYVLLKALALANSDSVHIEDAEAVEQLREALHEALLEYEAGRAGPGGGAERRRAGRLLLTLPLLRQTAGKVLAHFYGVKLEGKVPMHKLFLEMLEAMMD
Glucocorticoid receptor (Homo sapiens), sequence (P04150 whole entry, looked up, the tested form may be a part): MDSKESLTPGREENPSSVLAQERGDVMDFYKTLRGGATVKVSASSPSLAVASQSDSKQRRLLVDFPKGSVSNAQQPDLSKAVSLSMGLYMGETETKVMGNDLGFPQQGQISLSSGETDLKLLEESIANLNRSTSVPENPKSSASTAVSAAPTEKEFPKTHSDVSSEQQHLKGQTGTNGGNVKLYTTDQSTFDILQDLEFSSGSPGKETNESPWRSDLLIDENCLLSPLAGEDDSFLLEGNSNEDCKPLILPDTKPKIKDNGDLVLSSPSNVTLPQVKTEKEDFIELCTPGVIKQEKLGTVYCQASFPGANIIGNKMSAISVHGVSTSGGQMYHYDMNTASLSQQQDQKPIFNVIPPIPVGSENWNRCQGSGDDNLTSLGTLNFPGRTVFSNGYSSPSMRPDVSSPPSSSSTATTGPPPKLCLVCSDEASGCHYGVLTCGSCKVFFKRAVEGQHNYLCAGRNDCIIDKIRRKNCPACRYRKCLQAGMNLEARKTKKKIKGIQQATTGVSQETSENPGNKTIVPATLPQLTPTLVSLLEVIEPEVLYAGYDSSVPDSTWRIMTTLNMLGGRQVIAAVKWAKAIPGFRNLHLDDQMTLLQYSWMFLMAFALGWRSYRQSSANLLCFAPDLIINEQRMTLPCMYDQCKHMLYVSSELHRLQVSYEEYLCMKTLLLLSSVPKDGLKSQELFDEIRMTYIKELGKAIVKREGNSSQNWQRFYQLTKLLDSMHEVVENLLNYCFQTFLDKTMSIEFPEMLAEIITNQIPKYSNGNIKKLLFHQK
Oxysterols receptor LXR-beta (Homo sapiens), sequence (P55055 whole entry, looked up, the tested form may be a part): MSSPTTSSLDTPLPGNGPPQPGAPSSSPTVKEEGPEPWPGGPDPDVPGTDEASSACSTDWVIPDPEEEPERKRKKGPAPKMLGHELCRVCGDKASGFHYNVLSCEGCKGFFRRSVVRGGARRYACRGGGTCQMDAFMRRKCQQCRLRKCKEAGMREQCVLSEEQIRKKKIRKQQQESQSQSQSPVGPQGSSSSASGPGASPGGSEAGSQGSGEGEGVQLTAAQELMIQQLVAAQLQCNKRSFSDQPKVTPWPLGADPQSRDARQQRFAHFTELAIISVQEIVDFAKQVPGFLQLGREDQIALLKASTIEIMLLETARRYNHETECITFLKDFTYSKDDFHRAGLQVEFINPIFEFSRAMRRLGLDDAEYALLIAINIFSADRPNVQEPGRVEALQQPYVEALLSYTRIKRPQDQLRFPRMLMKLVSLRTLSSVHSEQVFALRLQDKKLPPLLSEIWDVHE
Transcriptional activator Myb (Homo sapiens), sequence (P10242 whole entry, looked up): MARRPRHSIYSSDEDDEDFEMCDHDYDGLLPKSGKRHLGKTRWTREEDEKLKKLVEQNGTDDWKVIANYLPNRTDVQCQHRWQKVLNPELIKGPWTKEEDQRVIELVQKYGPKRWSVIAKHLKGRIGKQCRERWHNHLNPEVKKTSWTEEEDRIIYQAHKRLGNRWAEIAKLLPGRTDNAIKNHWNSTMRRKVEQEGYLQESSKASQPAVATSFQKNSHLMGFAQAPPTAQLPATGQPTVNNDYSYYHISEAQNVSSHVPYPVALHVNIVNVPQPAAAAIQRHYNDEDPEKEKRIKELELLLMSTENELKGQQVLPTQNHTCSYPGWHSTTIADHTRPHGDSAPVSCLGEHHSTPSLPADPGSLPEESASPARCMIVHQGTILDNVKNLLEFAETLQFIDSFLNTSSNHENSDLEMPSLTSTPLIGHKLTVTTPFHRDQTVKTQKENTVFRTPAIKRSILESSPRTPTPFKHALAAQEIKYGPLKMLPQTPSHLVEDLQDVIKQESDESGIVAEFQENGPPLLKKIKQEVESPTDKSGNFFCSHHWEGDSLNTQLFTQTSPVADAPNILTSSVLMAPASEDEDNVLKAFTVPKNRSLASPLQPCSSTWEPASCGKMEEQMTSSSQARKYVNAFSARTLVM
Estrogen receptor (Homo sapiens), sequence (P03372 whole entry, looked up, the tested form may be a part): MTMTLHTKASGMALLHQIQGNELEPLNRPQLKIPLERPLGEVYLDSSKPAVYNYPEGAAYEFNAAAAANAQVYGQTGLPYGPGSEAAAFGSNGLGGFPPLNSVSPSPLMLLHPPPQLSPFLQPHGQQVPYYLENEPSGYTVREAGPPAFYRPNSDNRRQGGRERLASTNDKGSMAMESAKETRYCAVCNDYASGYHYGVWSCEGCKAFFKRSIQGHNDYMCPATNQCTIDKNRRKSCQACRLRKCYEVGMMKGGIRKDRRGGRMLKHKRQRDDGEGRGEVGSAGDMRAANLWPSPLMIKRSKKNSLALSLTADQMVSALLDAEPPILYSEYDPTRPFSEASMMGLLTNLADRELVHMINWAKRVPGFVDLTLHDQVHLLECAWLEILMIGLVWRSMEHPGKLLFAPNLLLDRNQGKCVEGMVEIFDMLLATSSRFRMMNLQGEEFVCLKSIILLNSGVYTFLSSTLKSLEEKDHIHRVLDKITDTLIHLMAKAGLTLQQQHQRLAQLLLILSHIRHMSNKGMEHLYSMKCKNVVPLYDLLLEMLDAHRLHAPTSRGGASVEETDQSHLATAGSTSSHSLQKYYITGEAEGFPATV
Nuclear receptor subfamily 1 group I member 3 (Homo sapiens), sequence (Q14994 whole entry, looked up, the tested form may be a part): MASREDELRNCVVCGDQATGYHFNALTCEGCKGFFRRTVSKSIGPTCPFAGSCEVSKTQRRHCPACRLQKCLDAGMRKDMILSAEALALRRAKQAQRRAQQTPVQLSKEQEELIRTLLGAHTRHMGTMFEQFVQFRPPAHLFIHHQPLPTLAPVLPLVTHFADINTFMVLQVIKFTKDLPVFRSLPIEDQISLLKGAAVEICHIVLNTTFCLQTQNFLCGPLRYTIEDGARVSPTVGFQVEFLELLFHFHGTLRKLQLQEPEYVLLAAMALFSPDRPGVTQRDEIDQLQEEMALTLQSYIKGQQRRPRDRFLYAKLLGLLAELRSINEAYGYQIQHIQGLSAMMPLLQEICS

O=C(O)CCCCCCCC(=O)O
inactive: [1] | [2] | [3] | [4] | [5] | [6] | [7] | [8] | [9] | [10] | [11]

Cc1ccc2n[nH]nc2c1
inactive: [1] | [2] | [3] | [12] | [5] | [13] | [8] | [9] | [10]

C=C(C)C(=O)O[C@H]1C[C@@H]2CC[C@@]1(C)C2(C)C
active: [2] 143 µM | [12] 38 µM | [15] 27.5 µM
inactive: [1] | [3] | [5] | [14] | [6] | [9] | [10] | [11]

COC(C)CCO (stereo not drawn)
active: [3] 65.3 µM | [15] 27.7 µM
inactive: [1] | [2] | [4] | [6] | [8] | [16] | [10] | [11]

O=C(COc1ccc(Cl)cc1)N1CCN(Cc2ccc3c(c2)OCO3)CC1
active: [16] 67 µM
not listed: [4] | [6] | [11] | [13] | [15] | [20]
inactive: all other assays above

CC(C)=CCO
not listed: [4] | [5] | [8] | [13] | [16] | [19] | [20]
inactive: all other assays above

CC(=O)c1c(C)cc(C(C)(C)C)cc1C
not listed: [9] | [12] | [13] | [14] | [17] | [18] | [19] | [20]
inactive: all other assays above

O=C(O)CCCCCCCCCCC(=O)O
not listed: [4] | [9] | [17] | [18] | [19] | [20]
inactive: all other assays above

Nc1cc(Cl)c(O)c(Cl)c1
active: [3] 70.7 µM | [7] 100 µM
not listed: [4] | [8] | [13] | [15] | [18] | [20]
inactive: all other assays above

CNCCCC12CCC(c3ccccc31)c1ccccc12
inactive: [1] | [2] | [12] | [13] | [6] | [7] | [8] | [10] | [11]
active: [3] 15 µM | [5] 14.9 µM

O=[N+]([O-])c1ccc(C=Cc2ccc([N+](=O)[O-])cc2S(=O)(=O)O)c(S(=O)(=O)O)c1
not listed: [4] | [6] | [9] | [15] | [17] | [18] | [19] | [20]
inactive: all other assays above

CO[Si](C)(OC)c1ccccc1
active: [3] 7.98 µM
inactive: [1] | [2] | [12] | [5] | [14] | [13] | [8] | [16] | [10]

CCCCCCCCC
not listed: [4] | [8] | [13] | [15] | [16] | [17] | [19] | [20]
inactive: all other assays above

ClCCCl
inactive: [1] | [2] | [3] | [4] | [5] | [8] | [10]

CC(C)(COC(=O)c1ccccc1)COC(=O)c1ccccc1
active: [2] 100 µM | [3] 45.8 µM
not listed: [5] | [12] | [14] | [17] | [18] | [19] | [20]
inactive: all other assays above

Cc1c(N(C)C)c(=O)n(-c2ccccc2)n1C
not listed: [5] | [7] | [11] | [12] | [13] | [14] | [17] | [19]
inactive: all other assays above

CCCC(=O)c1cc(O)c(O)cc1O
not listed: [4] | [7] | [9] | [15] | [16] | [17]
inactive: all other assays above

CC(C)(N)CO
not listed: [4] | [7] | [9] | [14] | [16] | [18]
inactive: all other assays above
